# Screening data (PubChem BioAssay)
# AHR act = activates the human aryl hydrocarbon receptor | P35869 | AHR-responsive luciferase reporter cells, luminescence | activation, % at 5 µM | hit rate 2.5% among 320,000; in the data active = activation above about 47%;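 note: 0% = vehicle wells and 100% = reference agonist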
# Target sequence (P35869 whole entry, looked up): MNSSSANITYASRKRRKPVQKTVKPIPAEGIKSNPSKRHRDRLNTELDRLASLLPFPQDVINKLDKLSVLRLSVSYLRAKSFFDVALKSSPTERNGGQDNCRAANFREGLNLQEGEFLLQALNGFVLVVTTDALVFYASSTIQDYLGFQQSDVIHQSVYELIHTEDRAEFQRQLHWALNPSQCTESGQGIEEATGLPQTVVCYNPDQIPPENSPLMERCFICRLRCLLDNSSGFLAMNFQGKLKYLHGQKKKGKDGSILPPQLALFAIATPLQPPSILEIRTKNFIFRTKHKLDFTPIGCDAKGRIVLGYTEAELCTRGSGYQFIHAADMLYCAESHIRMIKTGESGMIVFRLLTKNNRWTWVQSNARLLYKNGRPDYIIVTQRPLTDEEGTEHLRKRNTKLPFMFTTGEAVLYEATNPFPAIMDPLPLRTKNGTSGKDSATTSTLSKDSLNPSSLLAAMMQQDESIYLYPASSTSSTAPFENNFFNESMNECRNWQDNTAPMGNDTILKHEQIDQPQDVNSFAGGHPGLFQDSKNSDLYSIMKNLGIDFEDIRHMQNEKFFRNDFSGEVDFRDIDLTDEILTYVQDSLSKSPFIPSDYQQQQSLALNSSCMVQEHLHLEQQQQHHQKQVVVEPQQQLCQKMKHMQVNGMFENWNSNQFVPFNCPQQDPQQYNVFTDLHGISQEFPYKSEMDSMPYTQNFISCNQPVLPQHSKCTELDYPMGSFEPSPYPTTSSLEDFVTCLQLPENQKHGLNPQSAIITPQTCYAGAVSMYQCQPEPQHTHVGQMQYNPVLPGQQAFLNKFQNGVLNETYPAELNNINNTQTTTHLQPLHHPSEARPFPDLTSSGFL
# ssDAF-12 act = activates DAF-12 receptor from parasite S. stercoralis. hit rate 1% among 370,000. AID 652126. activation, % at 6.8 µM. HEK293 ssDAF-12/GRIP1 lit1-tk-luc reporter, luminescence; % of 3 µM dafachronic acid response;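 active = activation above the mean over all tested compounds plus 3 SD, cut at about 0.9% in these data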;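 note: 0% = DMSO-only wells and 100% = 3 µM delta7-dafachronic acid wells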
# DAX1 inh-1 = DAX1 (NR0B1) inhibition, primary screen; inhibition, % at 6.8 µM; HEK293T StAR-luciferase reporter, SF-1/DAX-1 repression relief; hit rate 1.1% among 370,000; AID 652010;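 active = inhibition above the mean over all tested compounds plus 3 SD, cut at about 3.6% in these data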;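 note: 0% = DAX-1 cells with DMSO and 100% = cells lacking DAX-1 with DMSO; higher inhibition means more luminescence from relief of DAX-1 repression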
# hgDAF-12 ag = hgDAF-12 agonism, primary luciferase screen; HEK293 GAL4-hgDAF12 UAS-luciferase reporter, agonist luminescence; normalized to butyrate control; activation, % at 6.8 µM; hit rate 1.8% among 370,000;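 active = activation above a cutoff set at the mean of all screened compounds plus 3 SD, cut at about 10% in these data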;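 note: 0% = DMSO wells and 100% = sodium butyrate wells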
# DAX1 inh-2 = NR0B1 (DAX1) inhibition. AID 504766. P51843. hit rate 0.99% among 340,000. HEK293 Gal4-DAX1 luciferase reporter, luminescence. inhibition, % at 6.75 µM;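 active = inhibition above the mean over all tested compounds plus 3 SD, cut at about 4.2% in these data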;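 note: 0% = DAX1-transfected cells with DMSO and 100% = empty-vector control cells with DMSO; inhibition shows as a rise in luminescence from relieved DAX1 repression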
# hcDAF-12 act = activators of H. contortus DAF-12 nuclear receptor; AID 652067; hit rate 1.4% among 370,000; HEK293 hcDAF-12 lit1-tk-luc reporter, luminescence; 0% DMSO, 100% Δ7-dafachronic acid; activation, % at 6.8 µM;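 active = activation above the mean of all tested compounds plus 3 SD, cut at about 5.5% in these data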;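 note: 100% = response to 3 µM Δ7-dafachronic acid high control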
# * marks the source's active call; other numbers are inactive results; x = no result shown. In the library only some 5.7% were active in any assay of this set; here they are far more common.
SMILES,AHR act,ssDAF-12 act,DAX1 inh-1,hgDAF-12 ag,DAX1 inh-2,hcDAF-12 act
N=C1/C(=C\c2ccc(-c3cccc(Cl)c3)o2)C(=O)N=C2SC=C(c3ccccc3)N12,49*,0,0,1,-1,5
COc1ccc(CCNC(=O)c2ccc(CS(=O)Cc3ccc(C)cc3)o2)cc1OC (stereo not drawn),1,-1,0,-1,0,-2
CCCC[C@H]1C2CC(OC(=O)NCCCC(=O)OCC)C(C2)[C@H]2CCCCN21 (stereo partly drawn),x,-1,0,0,x,-2
COc1ccccc1/C=N\Nc1cn[nH]c(=O)c1Cl,48*,0,-1,-1,-1,0
O=C(COc1ccc2ccccc2c1Br)NC(=S)Nc1cccc(CO)c1,8,0,2,11*,-2,1
C/C(=C\c1ccccc1)C(=O)Nc1ccc(Cl)cn1,-1,0,3,12*,1,5.6*
O=C(Nc1cc(S(=O)(=O)Nc2ccc(Cl)cc2)ccc1N1CCCCC1)c1ccc(F)cc1,1,-1,1,1,0,-3
CC(=O)c1ccccc1NS(=O)(=O)c1ccccc1Cl,-1,-1,0,12*,0,-2
O=C1C=C(c2ccc3c(c2)OCO3)C[C@@H](c2ccc3c(c2)OCO3)C1,61*,-1,0,0,1,-2
CC(=O)Nc1cc(-c2ccc(C(=O)N3CCOCC3)cc2)cn2c(-c3cccc(C(F)(F)F)c3)cnc12,x,-1,0,-1,x,-2
C=CCN(CC=C)C(=O)c1ccccc1NC(=O)c1ccccc1C,56*,0,0,3,1,3
O=C(Nc1ccc(NC(=O)c2cccs2)c(Cl)c1)c1ccco1,64*,-2,-1,3,0,-1
CC(C)c1ccc(N=C2N=C(N)c3ccccc32)cc1,48*,1,2,4,2,5
COc1cc(C(=O)NC2CCN(C)CC2)ccc1Nc1ncc2c(n1)N(Cc1ccccc1)CCC(=O)N2C,x,-1,1,1,7.8*,1
COc1cccc(NC(=O)C(=O)NCCCN2CCCC2=O)c1,7,0,3.8*,8,2,3
Cn1c(SCC(=O)Nc2cccc(F)c2)nc2c(c1=O)SCC2,-5,-1,0,-2,-1,1
Cc1cnc(C(=O)OCC(=O)Nc2cccc(S(=O)(=O)N3CCOCC3)c2)cn1,0,-1,-1,-2,3,-1
Cc1cc(C)n(-c2nc3ccccc3c(=O)n2OCc2ccc(F)cc2)n1,54*,0,-1,1,0,2
CCN1CCN(CCNC(=O)c2ccc(CS(=O)c3ccc(Cl)cc3)o2)CC1 (stereo not drawn),-1,-1,0,3,0,-2
COc1ccc(C(OCC(O)CNCCc2ccccc2)c2ccc(OC)cc2)cc1 (stereo not drawn),x,-1,0,-1,0,-2
COC(=O)C1OC1c1cc([N+](=O)[O-])ccc1OC (stereo not drawn),x,-1,-1,-2,1,-1
COc1ccc(NC(=S)N2CCN(C(=O)C3CCCO3)CC2)cc1 (stereo not drawn),x,0,1,1,0,0
COc1ccccc1C(=O)Nc1ccc(NC(=O)C2CCCCC2)nc1,5,-1,0,-1,0,-4
CCCCNC(=O)CSc1nc2ccc(N3CCOCC3)cc2c(=O)n1CCc1ccccc1,58*,-1,1,3,1,2
CC1(Cc2cccc(C(N)=O)c2)C(=O)Nc2c(Cl)cccc21 (stereo not drawn),x,-1,0,1,x,-1
SMILES,AHR act,ssDAF-12 act,DAX1 inh-1,hgDAF-12 ag,DAX1 inh-2,hcDAF-12 act
COc1ccccc1-c1sc2cc3c(cc2c1C#CCO)OCO3,67*,-1,1,0,1,1
N=c1sccn1CC(=O)Nc1ccc(Cl)cc1[N+](=O)[O-],-1,-1,-1,2,4.4*,2
Cn1c(SCC(=O)NC2CCCC2)nnc1C(F)(F)F,-1,-1,1,2,0,1
CC(=O)Cn1ncc(Br)c(Br)c1=O,x,-2,-1,0,6.6*,0
Cc1cccc(Nc2nc(-c3sc(C)nc3C)cs2)c1,70*,-1,-1,1,1,1
COc1ccc(Nc2nc(N)c([N+](=O)[O-])c(N3CCOCC3)n2)cc1,17,-2,0,2,0,0
CC(CC(=O)NCC1CCCO1)c1ccccc1 (stereo not drawn),-2,-1,1,-2,0,-1
Cc1nc(-c2nnc(SCC(=O)Nc3ccc(C(F)(F)F)cc3)n2C)cs1,-1,-1,0,0,1,0
COc1ccc2c(c1)C(=NNC(=O)c1ccccn1)c1cc(OC)ccc1-2,52*,-1,0,3,-1,3
Cc1c(C(=O)N2CCN(C)CC2)oc2c1C(=O)CC(C)(C)C2,3,-2,1,-2,-1,-1
O=C(CSc1ncccn1)NCc1ccc(Cl)cc1,45,-1,1,6,1,1
O=C(Nc1cccc2nsnc12)c1ccc(-c2ccc(Br)cc2)o1,49*,-1,0,2,1,5
O=C(CCc1ccccc1)Nc1ccc2c(c1)OCCO2,22,0,2,12*,2,3
C/C(=C\C(=O)c1ccccc1)Nc1ccc2c(c1)OCO2,47*,-1,1,4,1,-1
COC(=O)C1=C(C)N(Cc2ccccc2)C(=S)NC1c1ccc(Cl)cc1 (stereo not drawn),x,-1,0,-2,x,1
O=C(NCc1ccco1)c1c2c(nc3ccccc13)CCC2,1,-1,0,1,3,2
O=C(Nc1cccnc1)Nc1ccc(Cl)cc1Cl,48*,-1,0,2,0,-2
O=C(C[n+]1cc(-c2ccc(F)cc2)n2c1CCC2)c1cccs1,5,-1,0,1,6.7*,1
Cc1occc1C(=O)Nc1cc(C(C)(C)C)on1,28,0,4.2*,12*,2,4
Cc1cc(SCC(=O)N/N=C/c2cccnc2)nc2c(C)cccc12,10,-2,1,1,-1,-1
COc1ccccc1CCc1nnc(CCC(=O)N(C)Cc2cccc3cnccc23)o1,17,-1,1,11*,1,1
COCc1ccc(CN2CCCC(C(=O)Nc3ccc(-c4cccc(OC)c4)cc3)C2)o1 (stereo not drawn),5,-1,-1,-2,0,-3
